This is part of a sample that, as a whole, favours compounds with a hit. Of some 83,000 tested, about 20% had one in any assay.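 Testing used 96-well plates and a 48-hour single-concentration exposure. Example: -40 means 40% of the starting cells died.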 Calls of active or inactive are those of the source. Rule for the calls: active = growth percent below 10; inactive = the rest.
Key:
Test in all cases: NCI-60 one-dose screen, 48 h (100 = growth as untreated, 0 = no growth, -100 = all killed)
Details in all cases: 10 µM unless noted
[1] = system: NCI-H23 lung
[2] = system: NCI-H226 lung
[3] = system: NCI-H322M lung
[4] = system: HOP-62 NSCLC
[5] = system: NCI-H460 lung
[6] = system: HOP-92 NSCLC
[7] = system: NCI-H522 lung
[8] = system: A549/ATCC NSCLC
[9] = system: 786-0 renal
[10] = system: COLO 205 colon
[11] = system: DU-145 prostate
[12] = system: K-562 leukemia
[13] = system: MALME-3M melanoma
[14] = system: MDA-MB-231 breast
[15] = system: RXF 393 renal
[16] = system: SF-268 CNS
[17] = system: SF-295 CNS
[18] = system: SF-539 CNS
[19] = system: UACC-257 melanoma
[20] = system: M14 melanoma

Measured: growth

CCCS(=O)(=O)Nc1ccc(F)c(C(=O)c2c[nH]c3ncc(-c4ccc(OCCCC5CCCCN5)nc4)cc23)c1F (stereo not given)
inactive: [1] 80.7% | [2] 69.9% | [3] 97.8% | [4] 65.5% | [5] 79.9% | [7] 59.5% | [8] 83.5% | [9] 78.7% | [11] 87.5% | [12] 30.1% | [14] 14.9% | [15] 63.9% | [16] 68.6% | [17] 75.7% | [18] 28.4%
active: [6] 4.71% | [10] 2.52% | [13] -25.7% | [19] -17% | [20] -17.2%

Cc1cc(C)c(NC(=O)c2sc3nc4c(cc3c2N)CCCCCC4)c(C)c1
inactive: [1] 81.1% | [2] 75.6% | [3] 99.7% | [4] 45.6% | [5] 46.2% | [6] 51.3% | [8] 53.2% | [9] 48.7% | [10] 81.5% | [11] 66.4% | [12] 16.8% | [13] 57.4% | [14] 88.2% | [15] 65.8% | [16] 59.4% | [17] 38.1% | [18] 60% | [19] 62.8% | [20] 27%
active: [7] 4.69%

Nc1c(C(=O)Nc2ccccn2)sc2nc3c(cc12)CCCC3
inactive: [1] 69% | [2] 82.8% | [3] 78.7% | [4] 45.3% | [5] 25.3% | [6] 60.2% | [7] 29.2% | [8] 46.4% | [9] 48.7% | [10] 49.5% | [11] 72% | [12] 14.1% | [13] 62.7% | [14] 66.5% | [15] 84.7% | [16] 62.4% | [17] 34% | [18] 39.3% | [19] 67.8% | [20] 18%

Cc1ccc(C2CC(c3ccc(Nc4nc(NCCO)nc(NCCO)n4)cc3)=NN2c2ccc(Cl)cc2)cc1 (stereo not given)
inactive: [1] 71.8% | [2] 101% | [3] 51.3% | [4] 67.6% | [5] 26.6% | [6] 88.6% | [7] 67% | [8] 48.1% | [9] 23.7% | [10] 70.3% | [11] 62.6% | [12] 14.9% | [13] 67.3% | [14] 66.9% | [16] 56.8% | [17] 30.3% | [18] 39% | [19] 75.1% | [20] 61.4%
active: [15] -12.6%

N#Cc1c(-c2ccc(F)cc2)nc(N=Nc2c(O)[nH]c3ccc(Cl)cc23)nc1N1CCOCC1
active: [6] -9.97% | [15] 8.65% | [18] 2.98%
inactive: [1] 37.4% | [2] 10.5% | [3] 46.9% | [4] 11.6% | [5] 51.8% | [7] 53.4% | [8] 23.8% | [9] 17% | [10] 65.5% | [11] 40% | [12] 62.4% | [13] 38% | [14] 26.9% | [16] 41.4% | [17] 13.9% | [19] 57.3% | [20] 51.5%

COC(=O)c1nc(-c2ccccc2)oc1S(=O)(=O)n1nc(C)cc1N
inactive: [1] 92.1% | [2] 110% | [3] 91.8% | [4] 97% | [5] 96.9% | [6] 49.5% | [8] 94.9% | [9] 80.6% | [11] 92.5% | [14] 92.7% | [15] 104% | [16] 83.2% | [17] 95.4% | [18] 76.1% | [19] 83.3% | [20] 67.1%
active: [7] -25.8% | [10] -63.9% | [12] 3.02% | [13] -37.1%

C=C1C(=O)O[C@H]2[C@H]1CC/C(COC(=O)N1CCC[C@H]1C(=O)Nc1ccc(OC)c(C(N)=O)c1O)=C\CC[C@@]1(C)O[C@@H]21
inactive: [1] 79.5% | [2] 52.8% | [3] 90.6% | [4] 88.6% | [5] 73.9% | [8] 75.4% | [9] 41.4% | [11] 39.4% | [12] 11.2% | [13] 27.3% | [14] 46% | [16] 54.6% | [17] 90.1% | [19] 25.2% | [20] 36.5%
active: [6] -11.2% | [7] -28.1% | [10] -25.7% | [15] -12.7% | [18] -4.09%

C=C1C(=O)O[C@H]2[C@H]1CC/C(COC(=O)NCc1nc3ccccc3[nH]1)=C\CC[C@@]1(C)O[C@@H]21
inactive: [1] 87.2% | [2] 88.4% | [3] 112% | [4] 95% | [5] 102% | [6] 136% | [8] 94.6% | [9] 101% | [10] 18.8% | [11] 80.1% | [12] 24.7% | [13] 86.8% | [14] 90.8% | [15] 67.2% | [16] 105% | [17] 106% | [18] 77.9% | [19] 94.9% | [20] 77.5%
active: [7] -43.9%

COc1ccc(/C=C/C(=O)Nc2ncnc3nc[nH]c23)cc1
inactive: [1] 97.7% | [2] 104% | [3] 101% | [4] 109% | [5] 99.2% | [6] 106% | [7] 81.1% | [8] 92.9% | [9] 95.6% | [10] 115% | [11] 92.1% | [12] 81.2% | [13] 96.4% | [14] 109% | [15] 95.4% | [16] 93.5% | [17] 107% | [18] 100% | [19] 100% | [20] 87.8%

O=C1CCC23OC(c4ccccc4N12)C(O)C(O)C3O (stereo not given)
inactive: [1] 102% | [2] 107% | [3] 98.6% | [4] 104% | [5] 112% | [6] 113% | [7] 81% | [8] 94.5% | [9] 98.8% | [10] 124% | [11] 107% | [12] 90.4% | [13] 91.6% | [14] 103% | [15] 113% | [16] 96.6% | [17] 110% | [18] 101% | [19] 102% | [20] 100%

O=C(Nc1cc(Br)ccn1)c1cc2cc(Nc3nc(-c4ccccc4)nc4ccccc34)ccc2oc1=O
inactive: [1] 98.6% | [2] 117% | [3] 111% | [4] 103% | [5] 106% | [6] 105% | [7] 95.2% | [8] 104% | [9] 94.2% | [10] 105% | [11] 111% | [12] 88.6% | [13] 117% | [14] 118% | [15] 133% | [16] 112% | [17] 108% | [18] 105% | [19] 112% | [20] 102%

COc1ccc(C(=O)c2cc(OC)c(OC)c(OC)c2)cc1OC(=O)C(Cl)(Cl)Cl
active: [5] 5.08% | [7] -13.3% | [11] 7.06% | [12] 7.85% | [17] 8.77% | [18] -7.13% | [20] -4.45%
inactive: [1] 26.9% | [2] 95.4% | [3] 38.4% | [4] 17.3% | [6] 50.3% | [8] 19% | [9] 20.9% | [10] 13% | [13] 74.8% | [14] 28.7% | [15] 29.9% | [16] 34.7% | [19] 56%

CNCc1cccc2c1OCCOCCOCCN(CCN1CCOCC1)S(=O)(=O)c1ccc(cc1)-c1cnc(N)c(n1)C(=O)N2
inactive: [1] 42.3% | [2] 78.4% | [3] 49.8% | [4] 100% | [5] 30.7% | [6] 87.9% | [7] 49% | [8] 46.4% | [9] 10.6% | [10] 22.3% | [11] 45.7% | [12] 12.6% | [13] 93.8% | [14] 94.1% | [15] 14.8% | [16] 68% | [17] 68.1% | [18] 24.1% | [19] 98.7% | [20] 26.4%

O=C(/C(=C\c1c(-c2ccccc2)[nH]c2ccccc12)S(=O)(=O)c1ccccc1)c1ccccc1
inactive: [1] 47.9% | [2] 53.6% | [3] 67.6% | [4] 64.5% | [5] 37.8% | [8] 44.6% | [9] 68.1% | [10] 70.8% | [11] 68.5% | [13] 83.3% | [14] 49.8% | [15] 46.7% | [16] 62.1% | [18] 75.4% | [19] 32.3% | [20] 49.7%
active: [6] -4.34% | [7] -12.2% | [12] 8% | [17] -6.63%

CC(C)(C)c1nc2c(s1)c1nc(N)ncc1c1ccc(NS(=O)(=O)c3c(F)cccc3F)c(F)c12
inactive: [1] 78.5% | [2] 65.4% | [3] 60.4% | [4] 84.1% | [5] 52.5% | [6] 44.1% | [7] 50.3% | [8] 55.8% | [9] 66.1% | [11] 49.9% | [12] 66.3% | [14] 29.2% | [15] 13.6% | [16] 79.1% | [17] 60.7% | [18] 79.7%
active: [10] 4.03% | [13] -31.6% | [19] -13.1% | [20] 7.08%

CC1CCN(CCCCCOc2ccc3oc4cc(Cl)ccc4c(=O)c3c2)CC1
inactive: [1] 87.7% | [2] 113% | [3] 73.8% | [4] 82.2% | [5] 36.3% | [6] 93.6% | [7] 69.9% | [8] 68.6% | [9] 65.1% | [10] 36.6% | [11] 83.7% | [14] 44.3% | [15] 52.8% | [16] 68.1% | [17] 78.2% | [18] 40.6%
active: [12] 5.17% | [13] 9.78% | [19] -38.8% | [20] -50.1%

Source: PubChem BioAssay (NCI)
